Source: PubChem BioAssay (National Center for Advancing Translational Sciences (NCATS))
SMN2 splice enh – SMN2 splice variant enhancement. Potency, µM (top dose mostly 46.1 µM), for inactives: top-dose activity change, positive = activation, most hits filed as activators. 210,000 compounds, 2.8% hits. HEK293 SMN2-luciferase splicing reporter, luminescence, 30-36 h; note: % of control where 0% means no effect; nearly all actives have a fitted effect of over 55% in size
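HEK293 cells carry an SMN2 minigene-luciferase reporter in which exon 7 inclusion puts luciferase in frame. Cells were seeded at 2000 cells/well, attached for 10-12 hours, then exposed to compounds for 30-36 hours at 37C before ONE-Glo luminescence.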
Rab9 prom act – Rab9 promoter activation. 320,000 compounds, 2.8% hits. Huh7 Rab9 promoter-luciferase reporter, luminescence, 24 h. AID 485297. Potency, µM (series often up to 9.22 µM), inactives show at the top dose activation, negative = inhibition, hits mostly activators; note: % of control where 0% means no effect; nearly all actives have a fitted effect of over 60% in size
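Luminescence read-out: Huh7 cells stably expressing Rab9-luciferase, treated 24 h with compound at 37 °C, then lysed with luciferase reagent for 10 min at ambient before reading.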
KinaseGlo FLuc – blocks Kinase-Glo luciferase, a counter-screen artifact. Potency, µM (series often up to 38.3 µM), for inactives: at the top dose activity change, negative = inhibition, hits mostly inhibitors. 200,000 compounds, 0.28% hits. Kinase-Glo luciferase, ATP luminescence, 8 min. Q27757; note: % is set by controls: 0 for no effect and ±100 for the full control effect; nearly all actives have a fitted effect of over 60% in size
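Inhibition of Kinase-Glo luciferase light generation was assessed at 10 uM ATP in pH 7.2 imidazole buffer, with luminescence measured after eight minutes at ambient temperature.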
NPC1 promoter act – activates the NPC1 promoter; 320,000 compounds, 2.4% hits; Potency, µM (doses to about 9.22 µM), without a hit: at the highest dose activation, most hits filed as activators; AID 485313; Huh7 NPC1 promoter luciferase reporter, 24 h; note: % of control where 0% means no effect; nearly all actives have a fitted effect of over 60% in size
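In 1536-well qHTS, Huh7 cells harboring an NPC1 promoter–luciferase construct received compound for 24 h; activation was quantified by luminescence following luciferase reagent addition.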
FLuc counter – counter-screen for miR-21 project: firefly luciferase inhibitors or activators. purified FLuc, Km substrates, luminescence inhibition. AID 588342. P08659. Potency, µM (highest dose often 57.5 µM), for inactives: at the highest dose activity change, negative = inhibition, hits mostly inhibitors. 360,000 compounds, 6.9% hits;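 note: plate controls were vehicle for no effect and reference inhibitor for full effect; nearly all actives have a fitted effect of over 55% in size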
Target sequence (P08659 whole entry, looked up): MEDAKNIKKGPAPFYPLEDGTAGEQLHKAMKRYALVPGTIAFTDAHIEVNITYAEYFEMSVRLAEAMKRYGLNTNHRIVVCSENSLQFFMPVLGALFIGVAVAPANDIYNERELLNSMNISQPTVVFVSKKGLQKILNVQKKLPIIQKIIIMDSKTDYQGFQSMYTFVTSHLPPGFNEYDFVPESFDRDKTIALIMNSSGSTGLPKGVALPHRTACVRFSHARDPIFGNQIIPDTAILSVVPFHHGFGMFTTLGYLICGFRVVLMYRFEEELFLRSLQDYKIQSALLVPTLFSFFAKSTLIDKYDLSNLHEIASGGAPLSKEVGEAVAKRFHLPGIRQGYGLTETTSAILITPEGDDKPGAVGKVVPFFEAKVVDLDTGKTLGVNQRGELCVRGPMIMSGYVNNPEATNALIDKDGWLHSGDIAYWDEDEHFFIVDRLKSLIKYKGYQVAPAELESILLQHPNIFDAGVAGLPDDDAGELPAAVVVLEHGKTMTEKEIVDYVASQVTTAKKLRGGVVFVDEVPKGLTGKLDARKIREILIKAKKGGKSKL
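Purified P. pyralis luciferase, 10 nM final, with Km-level 10 uM D-luciferin and 10 uM ATP in 50 mM Tris acetate pH 7.5, 10 mM Mg acetate, 0.01% Tween-20, 0.05% BSA; 6-point qHTS titration about 60 µM downward; luminescence read.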
ELG1 genotoxic – inducers of genotoxicity in HEK293T ELG1-luciferase cells; HEK293T ELG1-luciferase reporter, luminescence, 16 h; Potency, µM (titrated, usually from 46 µM), without a hit: at the top dose activity change, positive = activation, usual class: activators; AID 504466; 330,000 compounds, 1.3% hits; note: % of control where 0% means no effect; nearly all actives have a fitted effect of over 60% in size
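Quantitative HTS format in 1536-well plates. HEK293T ELG1-luciferase reporter cells receive test compound and are incubated 16 hr at 37 °C, 5% CO2; ONE-Glo added, 30 min room temperature, then luminescence read.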
* hit, by the source's call; [ ] = another dose, or the depositor's remark. A selection: hits, their analogues and other compounds. The true share with any hit is near 7.5%. Calls come from the whole dose curve; as a rule, active = well fitted curve in the direction sought with a large enough effect; inconclusive = small, poorly fitted or top-dose-only effect, or another doubt; inactive = no such curve, though single readings can be large; an effect the other way counts as inactive or inconclusive. Potency is the fitted concentration of half-maximal effect.

Screening CCc1ccc(-n2c3nc(=O)[nH]c(=O)c-3cc3c(C)nn(-c4ccccc4)c32)cc1 returned SMN2 splice enh 4% and FLuc counter -6%.
Cc1ccc(-c2nc(CCNC(=O)c3ccco3)cs2)cc1 was read as Rab9 prom act -2%, NPC1 promoter act -10%, FLuc counter 17µM* and ELG1 genotoxic -9%.
For Cc1cc2nc3ccc(=[N+](C)C)cc-3sc2cc1N the results were Rab9 prom act 14%, NPC1 promoter act 12%, FLuc counter 17µM* and ELG1 genotoxic -2%.
`O=C(Cn1ncc2ccsc2c1=O)N1CCN(c2ccccc2F)CC1` gave SMN2 splice enh -9% and FLuc counter 3%.
O=C(NCc1ccc(F)cc1)c1cnn2ccccc12 was read as SMN2 splice enh 13µM*, Rab9 prom act 2µM*, KinaseGlo FLuc -4%, NPC1 promoter act 3.2µM*, FLuc counter 12µM* and ELG1 genotoxic inconclusive.
`Cc1ccc2c(c1)C(=NC1CCCCC1)c1cc3ccccc3nc1-2` gave SMN2 splice enh 2.8µM*, Rab9 prom act inconclusive, KinaseGlo FLuc -1%, NPC1 promoter act 11%, FLuc counter 15µM* and ELG1 genotoxic inconclusive.
CCCCn1c(=O)[nH]c(=O)c2c1nc(-c1cc3c(cc1Br)OCO3)n2C was read as SMN2 splice enh 15%, Rab9 prom act -3%, KinaseGlo FLuc 1%, NPC1 promoter act -1%, FLuc counter 6% and ELG1 genotoxic 14%.
For O=c1c2ccccc2nnn1CSc1ccccc1 the results were SMN2 splice enh 7.9µM*, Rab9 prom act 0.56µM*, KinaseGlo FLuc -12%, NPC1 promoter act 1µM*, FLuc counter 1.9µM* and ELG1 genotoxic inconclusive.
For Cc1cnn(C(=S)NCCc2ccccc2)c1 the results were SMN2 splice enh inconclusive, Rab9 prom act inconclusive, KinaseGlo FLuc -3%, NPC1 promoter act inconclusive, FLuc counter 19µM* and ELG1 genotoxic 15µM*.
Cc1cc(Nc2cccc(Cl)c2)nc(NCc2ccccc2)n1 was read as SMN2 splice enh -55%, Rab9 prom act -9%, KinaseGlo FLuc 4%, NPC1 promoter act -4%, FLuc counter inconclusive and ELG1 genotoxic -6%.
For Nc1cc(-c2ccccc2)nn1Cc1ccccc1 the results were SMN2 splice enh -44%, Rab9 prom act -8%, KinaseGlo FLuc 3%, NPC1 promoter act 9%, FLuc counter -7% and ELG1 genotoxic 0%.
For CC1CCC(=C(C#N)c2nc(-c3cc4ccccc4oc3=O)cs2)CC1 (stereo not given) the results were SMN2 splice enh inconclusive, Rab9 prom act 4µM*, KinaseGlo FLuc -3%, NPC1 promoter act 3.5µM*, FLuc counter 2.7µM* and ELG1 genotoxic 6.5µM*.
Cc1ccc(/C=N/NC(=O)c2cccnc2)s1 was read as Rab9 prom act 12%, NPC1 promoter act 13%, FLuc counter inconclusive and ELG1 genotoxic 12%.
For CCS(=O)(=O)Nc1cc(-c2nc3cccnc3s2)ccc1C the results were SMN2 splice enh 11µM*, Rab9 prom act 24%, KinaseGlo FLuc -3%, NPC1 promoter act 3.5µM*, FLuc counter 9.5µM* and ELG1 genotoxic 2.9µM*.
For CN(CC(=O)NCC(=O)Nc1ccc(F)cc1)C1CCS(=O)(=O)C1 (stereo not given) the results were Rab9 prom act -8%, NPC1 promoter act -3%, FLuc counter 11% and ELG1 genotoxic 0%.
Screening COc1ccccc1OCCCn1c(=O)sc2ccccc21 returned SMN2 splice enh 18%, Rab9 prom act 29%, KinaseGlo FLuc -3%, NPC1 promoter act 14%, FLuc counter 15µM* and ELG1 genotoxic 12%.
CCOC(=O)c1sc(NC(=O)Cc2ccc(C)cc2)nc1C was read as SMN2 splice enh 6%, Rab9 prom act -3%, KinaseGlo FLuc 1%, NPC1 promoter act -5%, FLuc counter -16% and ELG1 genotoxic -5%.
O=C(O)c1ccc(OCc2ccc(C(=O)O)o2)cc1 was read as Rab9 prom act 11%, NPC1 promoter act 3%, FLuc counter -15% and ELG1 genotoxic 5%.
For O=C(CN1CCN(S(=O)(=O)c2ccccc2)CC1)NC(=O)NCc1ccco1 the results were Rab9 prom act -1%, NPC1 promoter act -4%, FLuc counter 2% and ELG1 genotoxic 0%.
For CCCN1C(=O)C(Cc2nc3ccccc3c(=O)n2CC)c2cc(Br)ccc21 (stereo not given) the results were SMN2 splice enh 13% and FLuc counter 0%.
Screening CCCOc1ccc(/C=C/C(=O)Nc2sc(C)c(C)c2C(=O)OCC)cc1OC returned SMN2 splice enh -4% and FLuc counter inconclusive.
Cc1ccc(-c2csc(N3CCC(C(N)=O)CC3)n2)cc1 was read as Rab9 prom act 2µM*, NPC1 promoter act 1.3µM*, FLuc counter 11µM* and ELG1 genotoxic 8%.
Screening O=C1NC(=O)/C(=C/c2cc3c(cc2Br)OCO3)S1 returned Rab9 prom act 3%, NPC1 promoter act -3%, FLuc counter inconclusive and ELG1 genotoxic 1%.
COc1ccc(/C=C\C(=O)NCC(=O)N/N=C/c2cccc(OC)c2O)cc1 was read as Rab9 prom act -1%, NPC1 promoter act 2%, FLuc counter -4% and ELG1 genotoxic -2%[9.26 µM].
COc1ccc(/C=C/C2=NN(C)C(=O)CC2)cc1 was read as SMN2 splice enh 11µM*, Rab9 prom act 2.8µM*, KinaseGlo FLuc inconclusive, NPC1 promoter act 2µM*, FLuc counter 11µM* and ELG1 genotoxic inconclusive.
Screening COc1ccc2nc(NC(=O)Cc3cccs3)sc2c1 returned SMN2 splice enh 10%, Rab9 prom act 2.8µM*, KinaseGlo FLuc -4%, NPC1 promoter act 2.8µM*, FLuc counter 12µM* and ELG1 genotoxic 6.5µM*.
For O=C(c1cc(-c2cccnc2)nc2ccc(Br)cc12)N1CCN(c2ncccn2)CC1 the results were SMN2 splice enh -16%, Rab9 prom act 3%, KinaseGlo FLuc 1%, NPC1 promoter act -1%, FLuc counter 21µM* and ELG1 genotoxic -10%.
`CCOc1ccc(-c2nc(=S)[nH][nH]2)cc1` gave SMN2 splice enh inconclusive, Rab9 prom act inconclusive, KinaseGlo FLuc -1%, NPC1 promoter act 15%, FLuc counter 15µM* and ELG1 genotoxic inconclusive.
Screening CCc1ccc(OCC(=O)N/N=C2\CC(=O)c3ccccc32)cc1 returned SMN2 splice enh -4%, Rab9 prom act 13%, KinaseGlo FLuc -2%, NPC1 promoter act 14%, FLuc counter 12µM* and ELG1 genotoxic -2%.
`O=C(Nc1ccc2c(c1)OCO2)c1cccc(F)c1` gave SMN2 splice enh inconclusive, KinaseGlo FLuc -24% and FLuc counter 12µM*.
